Experimental data as given in the supplement of paper PMC11732987, “Enantioselective OTUD7B fragment discovery through chemoproteomics screening and high-throughput optimisation” (Communications Chemistry, 2025).

Experiments:
Test in all cases: log2 ratio of Biotin-Ahx-Ub-VS probe labelling (fragment/DMSO); higher = less target engagement (more negative = stronger competition), active = hit call of the paper (q ≤ 0.05, log2 ratio ≤ -1)
Conditions in all cases: compound concentration: 200 uM; treatment time: 3 h
USP42 = molecular target: T1, USP42 (UniProt Q9H9J4)
T1 sequence (whole entry): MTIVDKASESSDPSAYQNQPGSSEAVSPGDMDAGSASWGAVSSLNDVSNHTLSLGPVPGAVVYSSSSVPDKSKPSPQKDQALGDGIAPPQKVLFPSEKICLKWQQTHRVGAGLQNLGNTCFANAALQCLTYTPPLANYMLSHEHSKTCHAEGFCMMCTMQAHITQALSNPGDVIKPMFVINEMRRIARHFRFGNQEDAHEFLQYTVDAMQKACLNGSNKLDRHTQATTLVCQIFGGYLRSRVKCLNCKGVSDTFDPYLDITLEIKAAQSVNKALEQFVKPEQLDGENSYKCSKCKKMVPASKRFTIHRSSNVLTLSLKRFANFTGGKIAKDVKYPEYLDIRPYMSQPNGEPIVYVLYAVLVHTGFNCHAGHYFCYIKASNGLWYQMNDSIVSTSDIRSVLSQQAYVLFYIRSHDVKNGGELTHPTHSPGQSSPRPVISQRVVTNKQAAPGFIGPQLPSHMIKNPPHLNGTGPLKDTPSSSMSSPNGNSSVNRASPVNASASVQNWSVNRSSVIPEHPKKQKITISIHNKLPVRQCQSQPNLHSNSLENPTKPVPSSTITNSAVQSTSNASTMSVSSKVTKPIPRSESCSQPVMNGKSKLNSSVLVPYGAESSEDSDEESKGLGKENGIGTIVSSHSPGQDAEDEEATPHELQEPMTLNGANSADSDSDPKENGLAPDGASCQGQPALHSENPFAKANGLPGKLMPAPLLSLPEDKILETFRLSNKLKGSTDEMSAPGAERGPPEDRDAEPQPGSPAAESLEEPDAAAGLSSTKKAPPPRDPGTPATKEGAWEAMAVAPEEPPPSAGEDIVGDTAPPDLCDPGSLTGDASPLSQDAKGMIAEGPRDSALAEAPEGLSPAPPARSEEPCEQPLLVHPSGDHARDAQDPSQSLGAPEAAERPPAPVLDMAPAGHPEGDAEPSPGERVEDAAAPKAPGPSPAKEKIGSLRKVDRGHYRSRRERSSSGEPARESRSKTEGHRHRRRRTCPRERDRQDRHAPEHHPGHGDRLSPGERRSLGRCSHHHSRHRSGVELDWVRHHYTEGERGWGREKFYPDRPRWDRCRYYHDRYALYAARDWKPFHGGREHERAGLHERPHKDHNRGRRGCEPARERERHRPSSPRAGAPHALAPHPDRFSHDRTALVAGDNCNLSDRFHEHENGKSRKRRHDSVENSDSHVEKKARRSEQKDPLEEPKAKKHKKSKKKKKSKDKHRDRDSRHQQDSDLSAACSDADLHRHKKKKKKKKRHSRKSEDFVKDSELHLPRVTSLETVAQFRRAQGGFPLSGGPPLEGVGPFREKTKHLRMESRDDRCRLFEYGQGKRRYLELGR
Summary of the method: (§1)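 Labelled DUBs were enriched with NeutrAvidin, digested with LysC and trypsin, and run by diaPASEF LC-MS/MS. The labelling used Biotin-Ahx-Ub-VS at 0.5 µM final for 1 h on HEK293T lysate (495 µg per sample) previously treated in triplicate with fragment at 200 µM or vehicle for 3 h. Values are average log2 fragment/vehicle ratios by unpaired t-test on global-median-normalised Spectronaut quantities of proteins with ≥2 unique peptides.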

USP46 = USP46 (UniProt P62068)
Summary of the method: as §1

USP47 = molecular target: T2, USP47 (UniProt Q96K76)
T2 sequence (whole entry): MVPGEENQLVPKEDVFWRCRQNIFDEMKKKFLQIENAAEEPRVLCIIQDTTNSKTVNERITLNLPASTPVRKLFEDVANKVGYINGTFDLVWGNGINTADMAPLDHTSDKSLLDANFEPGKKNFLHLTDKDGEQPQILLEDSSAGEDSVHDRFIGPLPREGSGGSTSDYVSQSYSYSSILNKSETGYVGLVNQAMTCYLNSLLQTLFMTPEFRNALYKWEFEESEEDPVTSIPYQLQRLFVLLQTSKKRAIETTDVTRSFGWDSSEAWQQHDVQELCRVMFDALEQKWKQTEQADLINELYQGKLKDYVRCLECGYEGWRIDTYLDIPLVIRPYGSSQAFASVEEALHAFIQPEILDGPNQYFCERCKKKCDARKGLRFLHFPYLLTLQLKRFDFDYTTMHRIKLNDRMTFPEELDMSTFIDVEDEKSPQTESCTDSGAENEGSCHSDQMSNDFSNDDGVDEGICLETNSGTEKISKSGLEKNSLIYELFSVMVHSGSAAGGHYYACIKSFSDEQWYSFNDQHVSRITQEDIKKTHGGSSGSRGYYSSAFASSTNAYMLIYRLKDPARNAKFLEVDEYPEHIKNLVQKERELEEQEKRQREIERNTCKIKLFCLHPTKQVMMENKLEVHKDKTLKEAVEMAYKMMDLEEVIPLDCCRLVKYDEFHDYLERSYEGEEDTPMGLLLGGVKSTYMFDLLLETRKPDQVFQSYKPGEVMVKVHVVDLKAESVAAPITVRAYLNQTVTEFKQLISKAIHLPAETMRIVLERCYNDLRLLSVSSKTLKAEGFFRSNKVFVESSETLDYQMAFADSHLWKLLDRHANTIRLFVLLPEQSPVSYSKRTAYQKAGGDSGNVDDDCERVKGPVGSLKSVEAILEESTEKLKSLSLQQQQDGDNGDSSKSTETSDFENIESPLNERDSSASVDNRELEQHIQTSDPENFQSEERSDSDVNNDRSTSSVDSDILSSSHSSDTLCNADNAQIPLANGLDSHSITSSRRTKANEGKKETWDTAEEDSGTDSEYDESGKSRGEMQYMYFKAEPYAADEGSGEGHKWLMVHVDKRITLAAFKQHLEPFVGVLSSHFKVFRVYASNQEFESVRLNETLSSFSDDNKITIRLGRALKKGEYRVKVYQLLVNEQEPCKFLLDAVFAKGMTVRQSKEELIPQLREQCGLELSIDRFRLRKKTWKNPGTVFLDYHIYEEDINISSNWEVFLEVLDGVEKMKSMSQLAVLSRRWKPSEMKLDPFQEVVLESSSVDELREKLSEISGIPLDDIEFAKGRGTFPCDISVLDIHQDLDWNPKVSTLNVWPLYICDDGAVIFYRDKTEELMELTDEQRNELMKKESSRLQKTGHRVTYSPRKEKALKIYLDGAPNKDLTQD
Summary of the method: as §1

USP48 = molecular target: T3, USP48 (UniProt Q86UV5)
T3 sequence (whole entry): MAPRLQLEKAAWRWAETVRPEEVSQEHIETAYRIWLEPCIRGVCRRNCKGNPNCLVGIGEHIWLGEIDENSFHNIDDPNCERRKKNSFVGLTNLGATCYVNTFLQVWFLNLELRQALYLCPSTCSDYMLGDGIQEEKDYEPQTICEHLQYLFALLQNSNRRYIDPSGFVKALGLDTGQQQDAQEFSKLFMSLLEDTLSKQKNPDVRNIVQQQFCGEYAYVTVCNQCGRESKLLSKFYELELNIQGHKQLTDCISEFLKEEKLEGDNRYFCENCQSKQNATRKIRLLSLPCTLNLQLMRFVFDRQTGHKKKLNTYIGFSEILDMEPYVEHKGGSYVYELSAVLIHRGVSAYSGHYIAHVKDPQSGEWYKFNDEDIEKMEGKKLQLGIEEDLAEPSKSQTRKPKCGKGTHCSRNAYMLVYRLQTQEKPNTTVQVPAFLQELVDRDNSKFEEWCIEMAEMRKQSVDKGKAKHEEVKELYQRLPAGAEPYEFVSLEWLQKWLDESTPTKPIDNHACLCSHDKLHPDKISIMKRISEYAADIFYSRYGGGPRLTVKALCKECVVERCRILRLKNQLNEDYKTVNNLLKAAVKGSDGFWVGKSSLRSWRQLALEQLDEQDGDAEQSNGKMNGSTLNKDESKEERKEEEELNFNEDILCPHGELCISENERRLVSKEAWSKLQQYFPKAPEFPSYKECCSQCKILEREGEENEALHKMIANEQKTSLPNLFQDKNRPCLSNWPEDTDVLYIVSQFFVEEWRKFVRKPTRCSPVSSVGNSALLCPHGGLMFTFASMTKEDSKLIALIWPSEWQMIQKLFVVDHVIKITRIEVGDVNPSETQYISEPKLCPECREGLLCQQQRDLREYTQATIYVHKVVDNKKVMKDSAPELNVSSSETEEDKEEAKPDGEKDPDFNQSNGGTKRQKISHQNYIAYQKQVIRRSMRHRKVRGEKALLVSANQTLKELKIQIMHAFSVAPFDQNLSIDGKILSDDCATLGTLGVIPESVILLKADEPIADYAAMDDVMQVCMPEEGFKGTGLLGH
Summary of the method: as §1

USP5 = molecular target: T4, USP5 (UniProt P45974)
T4 sequence (whole entry): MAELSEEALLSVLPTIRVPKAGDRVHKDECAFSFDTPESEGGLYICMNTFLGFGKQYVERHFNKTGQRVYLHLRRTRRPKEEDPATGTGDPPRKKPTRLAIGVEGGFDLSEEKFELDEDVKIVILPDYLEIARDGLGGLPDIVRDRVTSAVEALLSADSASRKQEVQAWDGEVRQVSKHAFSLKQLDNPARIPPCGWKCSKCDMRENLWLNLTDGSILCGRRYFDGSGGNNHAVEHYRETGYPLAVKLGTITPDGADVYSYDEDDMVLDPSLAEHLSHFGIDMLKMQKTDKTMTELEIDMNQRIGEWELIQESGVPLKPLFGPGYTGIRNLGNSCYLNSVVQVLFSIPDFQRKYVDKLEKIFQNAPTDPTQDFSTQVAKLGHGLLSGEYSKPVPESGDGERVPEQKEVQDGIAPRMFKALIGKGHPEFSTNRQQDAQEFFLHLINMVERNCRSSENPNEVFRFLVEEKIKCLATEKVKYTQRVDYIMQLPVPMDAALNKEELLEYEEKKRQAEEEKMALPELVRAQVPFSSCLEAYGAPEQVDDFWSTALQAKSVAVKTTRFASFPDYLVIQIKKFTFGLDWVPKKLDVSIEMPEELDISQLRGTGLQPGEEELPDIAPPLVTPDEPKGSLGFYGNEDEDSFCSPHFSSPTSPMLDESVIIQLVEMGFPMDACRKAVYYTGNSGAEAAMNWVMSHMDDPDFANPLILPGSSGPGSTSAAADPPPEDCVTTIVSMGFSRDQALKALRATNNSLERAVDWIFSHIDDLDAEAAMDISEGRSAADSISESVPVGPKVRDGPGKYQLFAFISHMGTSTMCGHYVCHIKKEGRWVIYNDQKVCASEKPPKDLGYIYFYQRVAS
Summary of the method: as §1

USP54 = USP54 (UniProt Q70EL1)
Summary of the method: as §1

USP7 = USP7 (UniProt Q93009)
Summary of the method: as §1

USP8 = molecular target: T5, USP8 (UniProt P40818)
T5 sequence (whole entry): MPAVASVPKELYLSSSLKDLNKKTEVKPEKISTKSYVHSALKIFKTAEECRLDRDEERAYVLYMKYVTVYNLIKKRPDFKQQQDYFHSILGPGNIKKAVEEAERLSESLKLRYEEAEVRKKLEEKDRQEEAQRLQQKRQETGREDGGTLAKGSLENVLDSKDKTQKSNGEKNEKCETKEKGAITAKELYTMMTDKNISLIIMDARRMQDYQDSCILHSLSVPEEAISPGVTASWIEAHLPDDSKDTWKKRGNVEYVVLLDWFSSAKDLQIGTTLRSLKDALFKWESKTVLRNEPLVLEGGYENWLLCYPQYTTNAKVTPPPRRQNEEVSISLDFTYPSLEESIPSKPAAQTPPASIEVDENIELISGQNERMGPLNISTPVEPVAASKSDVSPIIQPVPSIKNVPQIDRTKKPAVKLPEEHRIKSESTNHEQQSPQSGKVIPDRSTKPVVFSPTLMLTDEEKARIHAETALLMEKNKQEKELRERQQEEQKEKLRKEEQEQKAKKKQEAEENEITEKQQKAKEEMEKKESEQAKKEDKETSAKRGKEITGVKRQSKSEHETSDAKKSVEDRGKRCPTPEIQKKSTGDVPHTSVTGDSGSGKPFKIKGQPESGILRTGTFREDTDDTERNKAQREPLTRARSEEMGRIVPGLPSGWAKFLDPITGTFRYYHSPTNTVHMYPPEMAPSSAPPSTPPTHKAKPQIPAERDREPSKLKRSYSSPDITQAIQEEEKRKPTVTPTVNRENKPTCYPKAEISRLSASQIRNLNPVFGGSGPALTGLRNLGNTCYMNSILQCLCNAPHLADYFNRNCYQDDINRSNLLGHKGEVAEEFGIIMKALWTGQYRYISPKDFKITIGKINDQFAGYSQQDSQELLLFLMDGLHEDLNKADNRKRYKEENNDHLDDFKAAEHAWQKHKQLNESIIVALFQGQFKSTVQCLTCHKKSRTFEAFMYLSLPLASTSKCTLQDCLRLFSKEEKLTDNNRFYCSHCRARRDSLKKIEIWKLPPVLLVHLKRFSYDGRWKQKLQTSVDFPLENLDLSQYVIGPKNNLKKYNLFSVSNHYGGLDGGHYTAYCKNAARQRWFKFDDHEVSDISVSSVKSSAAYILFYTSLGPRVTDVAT
Summary of the method: as §1

USP9X = USP9X (UniProt Q93008)
Summary of the method: as §1

UniProt O00487 = molecular target: UniProt O00487
Summary of the method: as §1

Measured: log2 ratio of Biotin-Ahx-Ub-VS probe labelling

Sequence of USP7 (Q93009 whole entry, looked up): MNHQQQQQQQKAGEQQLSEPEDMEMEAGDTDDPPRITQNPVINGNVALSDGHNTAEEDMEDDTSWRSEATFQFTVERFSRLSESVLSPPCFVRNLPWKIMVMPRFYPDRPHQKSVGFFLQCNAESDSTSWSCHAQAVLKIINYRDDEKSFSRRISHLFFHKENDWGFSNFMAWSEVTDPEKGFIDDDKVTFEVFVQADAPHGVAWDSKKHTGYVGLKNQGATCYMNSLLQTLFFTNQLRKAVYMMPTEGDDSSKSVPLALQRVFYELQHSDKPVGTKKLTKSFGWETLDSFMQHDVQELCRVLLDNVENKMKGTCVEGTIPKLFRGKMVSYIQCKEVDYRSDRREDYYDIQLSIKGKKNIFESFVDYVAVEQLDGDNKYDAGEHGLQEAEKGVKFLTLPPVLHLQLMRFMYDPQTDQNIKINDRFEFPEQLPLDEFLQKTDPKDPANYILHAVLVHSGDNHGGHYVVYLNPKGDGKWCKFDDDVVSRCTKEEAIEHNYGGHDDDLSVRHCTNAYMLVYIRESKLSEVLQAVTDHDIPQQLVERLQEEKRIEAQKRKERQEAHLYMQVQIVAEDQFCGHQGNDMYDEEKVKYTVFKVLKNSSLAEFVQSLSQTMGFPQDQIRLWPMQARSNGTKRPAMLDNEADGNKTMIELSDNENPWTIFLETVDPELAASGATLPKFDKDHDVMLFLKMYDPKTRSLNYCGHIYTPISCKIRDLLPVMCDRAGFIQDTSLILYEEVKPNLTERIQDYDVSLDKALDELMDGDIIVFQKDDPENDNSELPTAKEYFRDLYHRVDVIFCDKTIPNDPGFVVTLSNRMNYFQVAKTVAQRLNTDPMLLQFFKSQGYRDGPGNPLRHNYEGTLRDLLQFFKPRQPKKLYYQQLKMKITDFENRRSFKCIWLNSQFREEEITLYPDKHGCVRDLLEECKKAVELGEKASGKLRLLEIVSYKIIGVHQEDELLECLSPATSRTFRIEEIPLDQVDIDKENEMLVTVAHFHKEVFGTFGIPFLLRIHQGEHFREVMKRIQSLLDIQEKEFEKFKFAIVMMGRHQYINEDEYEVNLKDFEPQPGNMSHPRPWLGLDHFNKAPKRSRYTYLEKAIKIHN
Sequence of USP46 (P62068 whole entry): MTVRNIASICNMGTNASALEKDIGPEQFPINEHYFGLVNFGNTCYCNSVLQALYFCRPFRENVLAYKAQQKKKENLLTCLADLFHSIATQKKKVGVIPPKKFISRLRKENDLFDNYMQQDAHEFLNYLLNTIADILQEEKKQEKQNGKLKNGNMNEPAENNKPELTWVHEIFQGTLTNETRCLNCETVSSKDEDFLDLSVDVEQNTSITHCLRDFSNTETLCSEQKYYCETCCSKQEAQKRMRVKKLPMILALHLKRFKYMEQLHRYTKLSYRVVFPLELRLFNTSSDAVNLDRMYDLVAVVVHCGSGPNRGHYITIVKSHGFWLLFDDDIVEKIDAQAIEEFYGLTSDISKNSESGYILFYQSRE
Sequence of UniProt O00487 (O00487 whole entry): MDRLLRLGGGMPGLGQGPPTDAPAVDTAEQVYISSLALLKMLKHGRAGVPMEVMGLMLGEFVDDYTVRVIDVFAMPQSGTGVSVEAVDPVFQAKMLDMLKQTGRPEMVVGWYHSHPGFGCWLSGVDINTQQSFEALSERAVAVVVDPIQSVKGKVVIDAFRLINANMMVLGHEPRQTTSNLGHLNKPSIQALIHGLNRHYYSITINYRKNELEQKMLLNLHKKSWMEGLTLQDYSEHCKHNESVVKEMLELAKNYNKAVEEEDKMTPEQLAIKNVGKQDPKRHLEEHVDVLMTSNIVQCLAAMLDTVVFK
Sequence of USP9X (Q93008 whole entry): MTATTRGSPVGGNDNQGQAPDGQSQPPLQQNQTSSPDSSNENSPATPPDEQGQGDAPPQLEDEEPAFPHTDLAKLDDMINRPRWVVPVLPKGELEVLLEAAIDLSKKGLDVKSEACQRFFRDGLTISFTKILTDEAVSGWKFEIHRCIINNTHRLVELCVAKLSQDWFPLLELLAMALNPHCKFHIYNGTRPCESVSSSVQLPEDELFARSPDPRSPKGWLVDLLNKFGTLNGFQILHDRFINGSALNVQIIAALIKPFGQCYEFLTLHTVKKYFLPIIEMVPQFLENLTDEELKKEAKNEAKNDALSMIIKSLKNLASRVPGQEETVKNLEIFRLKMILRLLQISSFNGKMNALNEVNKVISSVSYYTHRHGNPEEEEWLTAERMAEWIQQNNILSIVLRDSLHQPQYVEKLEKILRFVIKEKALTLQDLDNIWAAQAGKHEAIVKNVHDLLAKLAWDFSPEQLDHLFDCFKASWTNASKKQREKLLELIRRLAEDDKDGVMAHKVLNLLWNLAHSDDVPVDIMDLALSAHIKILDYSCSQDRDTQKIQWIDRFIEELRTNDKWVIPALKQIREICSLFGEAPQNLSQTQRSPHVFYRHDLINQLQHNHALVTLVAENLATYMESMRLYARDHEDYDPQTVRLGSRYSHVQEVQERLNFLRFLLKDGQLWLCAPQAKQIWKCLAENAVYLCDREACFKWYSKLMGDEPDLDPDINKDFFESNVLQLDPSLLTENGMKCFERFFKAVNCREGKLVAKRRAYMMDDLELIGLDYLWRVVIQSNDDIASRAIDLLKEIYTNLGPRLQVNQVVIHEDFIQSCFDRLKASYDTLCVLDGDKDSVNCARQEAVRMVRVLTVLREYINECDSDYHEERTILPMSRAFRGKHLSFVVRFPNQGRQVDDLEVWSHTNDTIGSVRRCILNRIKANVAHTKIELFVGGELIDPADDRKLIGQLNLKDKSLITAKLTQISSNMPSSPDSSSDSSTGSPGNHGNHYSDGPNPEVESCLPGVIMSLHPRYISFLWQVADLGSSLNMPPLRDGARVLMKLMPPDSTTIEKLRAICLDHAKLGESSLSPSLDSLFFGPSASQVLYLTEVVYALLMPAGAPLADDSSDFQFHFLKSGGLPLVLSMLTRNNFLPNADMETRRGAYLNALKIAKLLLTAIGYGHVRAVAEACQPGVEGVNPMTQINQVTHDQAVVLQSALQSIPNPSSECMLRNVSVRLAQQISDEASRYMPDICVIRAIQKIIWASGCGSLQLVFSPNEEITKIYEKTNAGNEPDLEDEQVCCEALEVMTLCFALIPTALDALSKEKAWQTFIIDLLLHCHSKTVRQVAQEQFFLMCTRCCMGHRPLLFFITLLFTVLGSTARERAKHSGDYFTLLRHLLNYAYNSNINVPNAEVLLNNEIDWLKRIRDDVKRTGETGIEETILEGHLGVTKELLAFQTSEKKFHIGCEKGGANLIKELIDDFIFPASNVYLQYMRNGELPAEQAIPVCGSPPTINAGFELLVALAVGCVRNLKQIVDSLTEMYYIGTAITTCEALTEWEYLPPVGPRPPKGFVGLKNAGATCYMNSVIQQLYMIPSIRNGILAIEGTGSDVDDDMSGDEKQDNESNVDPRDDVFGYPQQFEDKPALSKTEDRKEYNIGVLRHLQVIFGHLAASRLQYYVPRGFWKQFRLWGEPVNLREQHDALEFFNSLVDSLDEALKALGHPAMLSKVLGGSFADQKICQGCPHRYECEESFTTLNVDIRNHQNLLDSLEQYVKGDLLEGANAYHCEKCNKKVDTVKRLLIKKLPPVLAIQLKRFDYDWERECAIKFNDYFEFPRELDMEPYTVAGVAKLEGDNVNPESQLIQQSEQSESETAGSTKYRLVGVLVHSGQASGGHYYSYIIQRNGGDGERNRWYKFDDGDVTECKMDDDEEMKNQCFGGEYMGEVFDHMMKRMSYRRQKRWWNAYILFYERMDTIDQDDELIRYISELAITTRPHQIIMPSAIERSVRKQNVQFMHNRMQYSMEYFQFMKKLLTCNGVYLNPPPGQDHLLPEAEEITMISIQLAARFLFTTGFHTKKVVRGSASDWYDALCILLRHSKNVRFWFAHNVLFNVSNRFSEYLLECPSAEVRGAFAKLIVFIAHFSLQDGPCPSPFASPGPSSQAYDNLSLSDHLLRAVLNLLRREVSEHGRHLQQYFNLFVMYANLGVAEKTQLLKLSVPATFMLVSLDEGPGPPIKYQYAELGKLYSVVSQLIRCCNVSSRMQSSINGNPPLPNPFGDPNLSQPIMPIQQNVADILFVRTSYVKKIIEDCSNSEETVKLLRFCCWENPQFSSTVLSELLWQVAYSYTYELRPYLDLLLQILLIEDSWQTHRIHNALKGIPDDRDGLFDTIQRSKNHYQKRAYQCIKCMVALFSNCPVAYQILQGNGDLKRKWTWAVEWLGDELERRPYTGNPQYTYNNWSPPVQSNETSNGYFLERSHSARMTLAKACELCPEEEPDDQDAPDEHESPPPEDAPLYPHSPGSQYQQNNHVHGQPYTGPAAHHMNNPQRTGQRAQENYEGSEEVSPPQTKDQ

C#Cc1cccc(NC(=O)CCl)c1
inactive: USP42 0.466 | USP46 -0.0515 | USP47 -0.468 | USP48 -0.362 | USP5 -0.268 | USP54 -0.249 | USP7 -0.56 | USP8 -0.179 | USP9X -0.146 | UniProt O00487 -0.148

N#Cc1ccccc1N1CCN(C(=O)CCl)CC1
inactive: USP42 0.456 | USP46 -0.871 | USP47 -0.514 | USP48 -1.04 | USP5 -0.123 | USP54 1.03 | USP8 -0.729 | USP9X -0.651 | UniProt O00487 0.0611
active: USP7 -1.73

COc1ccc(-c2csc(NC(=O)CCl)n2)cc1
inactive: USP42 -0.269 | USP46 -0.355 | USP47 -0.0139 | USP48 -0.611 | USP5 0.0191 | USP54 0.204 | USP7 -0.576 | USP8 -0.316 | USP9X -0.66 | UniProt O00487 -0.101
